From PubChem BioAssay AID485367 (National Center for Advancing Translational Sciences (NCATS), 2010)
In all, about 330,000 compounds went through this assay and about 560 (0.17%) were called active. Entries that show only a call come without a potency. Not shown: some 1% with an inconclusive outcome. The call rests on the fitted dose curve; in most records, active means well fitted inhibition curve with a large enough effect; inconclusive means small, poorly fitted or top-dose-only effect, or effect the other way; inactive means flat fitted curve, though single readings scatter. The full list was thinned out, with actives kept by preference.

The molecules below were run against ATP-dependent 6-phosphofructokinase (Trypanosoma brucei brucei) (UniProt O15648) (assay: qHTS Assay to Find Inhibitors of T. brucei phosphofructokinase). Details: T. brucei PFK, ADP-Glo luminescence; series mostly up to 57.5 µM.
Chain of ATP-dependent 6-phosphofructokinase (Trypanosoma brucei brucei) (O15648 whole entry, looked up): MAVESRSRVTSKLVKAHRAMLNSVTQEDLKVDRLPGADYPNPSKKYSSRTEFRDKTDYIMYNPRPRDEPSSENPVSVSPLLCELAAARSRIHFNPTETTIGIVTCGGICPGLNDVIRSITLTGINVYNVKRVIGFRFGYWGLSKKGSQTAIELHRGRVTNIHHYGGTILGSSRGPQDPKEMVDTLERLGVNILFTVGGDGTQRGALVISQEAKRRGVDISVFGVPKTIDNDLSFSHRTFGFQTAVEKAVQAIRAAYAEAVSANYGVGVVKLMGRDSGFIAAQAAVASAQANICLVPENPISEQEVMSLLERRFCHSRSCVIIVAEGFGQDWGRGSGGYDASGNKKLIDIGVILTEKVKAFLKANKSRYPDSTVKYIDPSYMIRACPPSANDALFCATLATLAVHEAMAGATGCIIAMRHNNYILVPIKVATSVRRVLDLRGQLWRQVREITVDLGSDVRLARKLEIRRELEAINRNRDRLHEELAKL
Text: NIH Molecular Libraries Probe Production Network [MLPCN] NIH Chemical Genomics Center [NCGC] Grant: 1 R03 MH092153-01 PI Name: Malcolm Walkinshaw, University of Edinburgh NCGC Assay Overview: Various species of the protozoan family Trypanosomatidae are responsible for a range of serious human diseases in tropical and subtropical areas of the world. […] Many of the disorders caused by trypanosomatids are fatal if left untreated, but most currently used drugs are inefficient and toxic. […] Oxidative metabolism involving the mitochondrial tricarboxylic acid cycle and oxidative phosphorylation are repressed in these parasites, and recent RNA interference (RNAi) experiments have shown that even partial depletion of certain individual glycolytic enzymes can lead to the death of cultured parasites. One such glycolytic enzyme, phosphofructokinase (PFK), catalyzes the formation of fructose-1,6-bisphosphate (F1,6BP) and ADP from fructose-6-phosphate (F6P) and ATP, and in many metabolic circumstances makes an important contribution to the control of flux through the glycolytic pathway. As a specific glycolytic target, PFK is particularly attractive as it catalyzes the first irreversible step in glycolysis, and structural and kinetic studies have shown very substantial and essential differences from corresponding host enzymes, allowing for the discovery of parasite-selective inhibitors. The goal of this screen is to find small-molecule inhibitors of T. brucei PFK using a biochemical assay that measures PFK activity as a function of ADP production. A luminescence-based assay for T. brucei PFK activity has been developed which uses luciferase to detect production of ADP. Traditional luciferase-based nucleotide detection reagents rely on ATP production as a direct substrate for the luciferase reaction; however, PFK catalyzes the transfer of a phosphate from ATP to F6P, resulting in the net depletion of ATP. To directly measure the ADP product of the PFK reaction, we used the ADP-Glo detection kit (Promega), which utilizes two separate reactions to 1) deplete all remaining uncatalyzed ATP and 2) convert all remaining ADP to ATP, which is then detected through a traditional luciferase-coupled reaction. Compounds were screened as a concentration-titration series that ranged from 57 uM to 0.7 nM.
NCGC Assay Protocol Summary: NCGC Assay Protocol Summary: Substrate buffer was dispensed into white, solid 1536-well plates at 3uL/well in 0.1M triethanolamine (TEA) buffer, pH 8.0, containing final concentrations of 5 mM MgCl2, 0.01% Tween20, 0.5 mM fructose-6-phosphate (F6P) and 0.1mM ATP. Then, 23 nL of compounds or DMSO were delivered to each well using a pin tool. One uL T. brucei PFK (0.1M TEA, 0.01% Tween20, 0.1% bovine serum albumin (BSA) and 1.25nM PFK, final concentrations) was then dispensed, and plates were incubated at room temperature for 45 min. The luminescent detection reagent, ADP-Glo (Promega), was then added in two steps: the first reagent, ADP-Glo (which converts remaining uncatalyzed ATP), was added at 2.5uL/well and incubated for ten minutes at room temperature, and the second component, Kinase Detection reagent (which converts ADP to ATP as a substrate for luciferase-based luminescence), was added immediately after at 5uL/well, followed by one final ten minute room temperature incubation. The plates were measured on a ViewLux plate reader for luminescent signal using a clear filter with a one second exposure. The %Activity was determined from the corrected luminescence values. As no specific T. brucei PFK inhibitors have been identified in the literature, 1x (1.25nM) and 0x PFK enzyme controls (untreated) were included to normalize %Activity of identified inhibitors; 0x enzyme values corresponded to 100%Activity (full inhibition), while 1x PFK enzyme values were used to normalize 0%Activity (no inhibition). Concentration-response curves were fitted to the signals arising from the resulting luminescence. […]
Further: nearly all actives have a fitted effect of over 60% in size.
Potency means the concentration at half of the fitted maximal effect.

Question: How did the Potency turn out when `Cn1nnnc1NCc1ccc(Cl)c(Cl)c1` was run?
Answer: 10.7 µM (active)

Question: `OC(Cn1c2ccccc2c2ccccc21)C[n+]1ccccc1` (stereo not given) was tested. Which Potency did it give?
Answer: inactive

Question: For `COc1ccc(CCn2c(O)c(C=NCCCn3ccnc3)c(=O)[nH]c2=O)cc1OC`, which Potency is on record?
Answer: inactive

Question: `O=C(Cc1ccc([N+](=O)[O-])cc1)N/N=C/c1ccco1` was tested. Which Potency did it give?
Answer: 19 µM (active)

Question: Which Potency does the source give for `CC(Cc1cccs1)NCc1ccc(Cl)cc1` (stereo not given) here?
Answer: inactive

Question: Which Potency does the source give for `CCOP(=S)(OCC)C(O)CCCCCn1c(=O)c(F)cn(C2CCCO2)c1=O` (stereo not given) here?
Answer: inactive

Question: With `O=C1/C(=C\c2ccc3c(c2)OCO3)N2CCC1CC2` as the molecule, how does the Potency read?
Answer: inactive

Question: For `CCOC(=O)C1SC2(C(F)(F)C(F)F)CC1(O)c1c(c(OC)c3occc3c1OC)O2` (stereo not given), which Potency is on record?
Answer: inactive

Question: For `Cc1ccc(-n2c(-c3ccc([N+](=O)[O-])cc3)nc3ccccc3c2=O)cc1`, which Potency is on record?
Answer: inactive

Question: Which Potency does the source give for `CCCCCCN=C(CC)c1c(O)n(CCCC)c(=O)[nH]c1=O` here?
Answer: inactive
